From PubChem BioAssay AID1159580 (chemical genetic matrix, 2015)
“And” between values parts separate entries of the source, which are not always exact repeats. Equal entries are not always repeated. About 2,000 (36%) of roughly 5,500 compounds were called active. Another 18% or so got no clear call; they are omitted. Rule as the data show it: active = normalized growth mostly below about 0.91 (no sharp cut-off); inconclusive = no clear call, values can overlap the other calls; inactive = mostly above about 0.92. This is one part of the list.

Experiment: chemical genetic growth profiling, strain panel (AID 1159580);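 also: tested at 20 µM; growth read once vehicle control cultures reached saturation at 30 °C; 1 = growth at the plate median or of vehicle wells; lower values mean less growth of the strain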
Conditions: S. cerevisiae deletion strains, growth OD

Measured: normalized growth

O=C(O)CCCc1ccccc1
1 (inactive) and 0.818 (active): locus YHR030C, strain SLT2, stronger effect = lower value
active: locus YHR079C, strain IRE1, stronger effect = lower value 0.801 | locus YIL125W, strain kgd1, stronger effect = lower value 0.892 | locus YJR066W, strain TOR1, stronger effect = lower value 0.795 | locus YKL068W, stronger effect = lower value 0.917 | locus YKL085W, strain MDH1 (second series), stronger effect = lower value 0.93 | locus YKL085W, strain MDH1, stronger effect = lower value 0.93 | locus YLR113W, strain HOG1, stronger effect = lower value 0.687 | locus YNL183C, strain NPR1, stronger effect = lower value 0.772 | locus YOR231W, strain MKK1, stronger effect = lower value 0.778 | locus YPL256C, strain CLN2, stronger effect = lower value 0.72 | locus YPR141C, strain kar3, stronger effect = lower value 0.896
inactive: locus YAL021C, strain ccr4, stronger effect = lower value 0.962 | locus YAL026C, strain drs2, stronger effect = lower value 0.989 | locus YAL030W, strain snc1, stronger effect = lower value 0.988 | locus YBL061C, strain skt5, stronger effect = lower value 0.991 | locus YBR009C, strain hhf1, stronger effect = lower value 0.988 | locus YBR021W, strain FUR4, stronger effect = lower value 0.955 | locus YBR023C, strain chs3, stronger effect = lower value 0.994 | locus YBR171W, strain sec66, stronger effect = lower value 0.975 | locus YBR229C, strain ROT2, stronger effect = lower value 0.999 | locus YBR231C, strain swc5, stronger effect = lower value 1 | locus YBR279W, strain paf1, stronger effect = lower value 0.974 | locus YCL011C, strain gbp2, stronger effect = lower value 0.98 | locus YCL016C, strain dcc1, stronger effect = lower value 0.985 | locus YCL029C, strain bik1, stronger effect = lower value 0.982 | locus YCL069W, strain vba3, stronger effect = lower value 0.981 | locus YCR088W, strain abp1, stronger effect = lower value 0.973 | locus YDL005C, strain med2, stronger effect = lower value 0.979 | locus YDL035C, strain GPR1, stronger effect = lower value 1.01 | locus YDL040C, strain nat1, stronger effect = lower value 0.989 | locus YDL074C, strain BRE1, stronger effect = lower value 1 | locus YDL101C, strain DUN1, stronger effect = lower value 1 | locus YDL185W, strain tfp1, stronger effect = lower value 0.948 | locus YDL192W, strain arf1, stronger effect = lower value 0.996 | locus YDR001C, strain nth1, stronger effect = lower value 0.977 | locus YDR069C, strain doa4, stronger effect = lower value 1 | locus YDR101C, strain arx1, stronger effect = lower value 0.941 | locus YDR137W, strain rgp1, stronger effect = lower value 1 | locus YDR150W, strain NUM1, stronger effect = lower value 0.998 | locus YDR159W, strain sac3, stronger effect = lower value 0.981 | locus YDR162C, strain NBP2, stronger effect = lower value 1 | locus YDR195W, strain ref2 1.04 | locus YDR297W, strain sur2, stronger effect = lower value 0.991 | locus YDR318W, strain mcm21, stronger effect = lower value 0.986 | locus YDR334W, strain swr1, stronger effect = lower value 0.978 | locus YDR335W, strain msn5, stronger effect = lower value 0.988 | locus YDR388W, stronger effect = lower value 0.999 | locus YDR392W, strain spt3, stronger effect = lower value 0.963 | locus YDR502C, strain sam2, stronger effect = lower value 0.981 | locus YEL003W, strain gim4, stronger effect = lower value 0.986 | locus YEL037C, strain rad23, stronger effect = lower value 0.989 | locus YEL061C, strain CIN8 (second series), stronger effect = lower value 0.983 | locus YEL061C, strain CIN8, stronger effect = lower value 0.999 | locus YER015W, strain faa2, stronger effect = lower value 1 | locus YER016W, strain bim1, stronger effect = lower value 0.989 | locus YER110C, stronger effect = lower value 1 | locus YER111C, strain swi4, stronger effect = lower value 0.992 | locus YER155C, strain BEM2 (second series), stronger effect = lower value 1.01 | locus YER155C, strain BEM2, stronger effect = lower value 0.975 | locus YER167W, strain BCK2, stronger effect = lower value 1 | locus YFR010W, strain ubp6, stronger effect = lower value 0.997 | locus YGL078C, strain dbp3, stronger effect = lower value 0.933 | locus YGL086W, strain mad1, stronger effect = lower value 0.97 | locus YGL167C, strain pmr1, stronger effect = lower value 0.995 | locus YGL173C, strain kem1, stronger effect = lower value 0.997 | locus YGL227W, strain vid30, stronger effect = lower value 0.977 | locus YGL240W, strain doc1, stronger effect = lower value 1 | locus YGL248W, strain PDE1, stronger effect = lower value 0.997 | locus YGL253W, strain hxk2, stronger effect = lower value 0.974 | locus YGR135W, strain pre9, stronger effect = lower value 1.04 | locus YGR229C, strain SMI1, stronger effect = lower value 1.01 | locus YGR252W, strain gcn5, stronger effect = lower value 0.939 | locus YHR013C, strain ard1, stronger effect = lower value 1.01 | locus YHR027C, strain rpn1, stronger effect = lower value 1.01 | locus YHR079C, strain IRE1 (second series), stronger effect = lower value 0.975 | locus YHR094C, strain hxt1, stronger effect = lower value 0.995 | locus YHR129C, strain ARP1, stronger effect = lower value 0.993 | locus YHR142W, strain chs7, stronger effect = lower value 0.988 | locus YHR200W, strain rpn10, stronger effect = lower value 0.996 | locus YIL066C, strain RNR3, stronger effect = lower value 0.999 | locus YIL073C, strain SPO22, stronger effect = lower value 1.06 | locus YIR030C, strain dcg1, stronger effect = lower value 0.988 | locus YJL092W, strain hpr5, stronger effect = lower value 0.985 | locus YJL095W, strain BCK1 (second series), stronger effect = lower value 0.989 | locus YJL115W, strain asf1, stronger effect = lower value 0.986 | locus YJL129C, strain trk1, stronger effect = lower value 0.983 | locus YJL134W, strain LCB3, stronger effect = lower value 1.01 | locus YJL154C, strain vps35, stronger effect = lower value 0.976 | locus YJL164C, strain tpk1, stronger effect = lower value 0.987 | locus YJL166W, strain qcr8, stronger effect = lower value 0.992 | locus YJL168C, strain set2, stronger effect = lower value 0.998 | locus YJL187C, strain SWE1 (second series), stronger effect = lower value 0.99 | locus YJL187C, strain SWE1, stronger effect = lower value 0.99 | locus YJR043C, strain POL32, stronger effect = lower value 0.98 | locus YJR075W, strain HOC1, stronger effect = lower value 1.01 | locus YKL009W, strain mrt4, stronger effect = lower value 1 | locus YKL160W, strain elf1, stronger effect = lower value 0.969 | locus YKR001C, strain vps1, stronger effect = lower value 0.951 | locus YKR026C, strain gcn3, stronger effect = lower value 0.98 | locus YKR091W, strain srl3, stronger effect = lower value 0.98 | locus YLL001W, strain dnm1, stronger effect = lower value 0.995 | locus YLL026W, stronger effect = lower value 0.985 | locus YLL041C, strain sdh2, stronger effect = lower value 0.989 | locus YLR027C, strain aat2, stronger effect = lower value 0.984 | locus YLR039C, strain RIC1, stronger effect = lower value 1.01 | locus YLR058C, strain SHM2, stronger effect = lower value 1 | locus YLR102C, strain apc9, stronger effect = lower value 0.994 | locus YLR221C, strain rsa3, stronger effect = lower value 0.955 | locus YLR258W, strain gsy2, stronger effect = lower value 0.98 | locus YLR262C, strain YPT6 (second series), stronger effect = lower value 0.968 | locus YLR262C, strain YPT6, stronger effect = lower value 1.01 | locus YLR268W, strain sec22, stronger effect = lower value 0.985 | locus YLR320W, strain mms22, stronger effect = lower value 0.992 | locus YLR330W, strain CHS5, stronger effect = lower value 0.998 | locus YLR342W, strain FKS1 (second series), stronger effect = lower value 1.05 | locus YLR342W, strain FKS1, stronger effect = lower value 1.01 | locus YLR357W, strain rsc2, stronger effect = lower value 1 | locus YLR370C, strain arc18, stronger effect = lower value 0.977 | locus YLR371W, strain rom2, stronger effect = lower value 0.99 | locus YLR384C, strain iki3, stronger effect = lower value 0.989 | locus YLR418C, strain cdc73, stronger effect = lower value 1.02 | locus YML016C, strain PPZ1, stronger effect = lower value 1.01 | locus YML032C, strain rad52, stronger effect = lower value 0.982 | locus YML120C, strain ndi1, stronger effect = lower value 1 | locus YML124C, strain tub3, stronger effect = lower value 0.986 | locus YMR058W, strain fet3, stronger effect = lower value 0.989 | locus YMR078C, strain ctf18, stronger effect = lower value 0.992 | locus YMR125W, strain sto1, stronger effect = lower value 0.999 | locus YMR129W, stronger effect = lower value 0.978 | locus YMR205C, strain PFK2, stronger effect = lower value 0.972 | locus YMR223W, strain ubp8, stronger effect = lower value 1.02 | locus YMR231W, strain pep5, stronger effect = lower value 0.985 | locus YMR307W, strain GAS1, stronger effect = lower value 1.1 | locus YNL067W, strain RPL9B, stronger effect = lower value 0.981 | locus YNL071W, strain lat1, stronger effect = lower value 0.992 | locus YNL209W, strain ssb2, stronger effect = lower value 1.01 | locus YNL233W, strain BNI4, stronger effect = lower value 1 | locus YNL248C, strain rpa49, stronger effect = lower value 0.907 | locus YNL250W, strain rad50, stronger effect = lower value 0.925 | locus YNL271C, strain bni1, stronger effect = lower value 0.943 | locus YNL298W, strain CLA4, stronger effect = lower value 0.955 | locus YNL307C, strain MCK1, stronger effect = lower value 0.992 | locus YNL322C, strain KRE1 (second series), stronger effect = lower value 0.954 | locus YNR049C, strain mso1, stronger effect = lower value 0.975 | locus YNR052C, strain pop2, stronger effect = lower value 0.986 | locus YOL012C, strain htz1 1.62 | locus YOL147C, strain pex11, stronger effect = lower value 0.987 | locus YOR001W, strain rrp6, stronger effect = lower value 0.962 | locus YOR061W, strain CKA2, stronger effect = lower value 1 | locus YOR069W, strain VPS5, stronger effect = lower value 1 | locus YOR070C, strain gyp1, stronger effect = lower value 0.988 | locus YOR080W, strain dia2, stronger effect = lower value 0.994 | locus YOR083W, strain WHI5, stronger effect = lower value 0.975 | locus YOR106W, strain vam3, stronger effect = lower value 0.988 | locus YOR136W, strain idh2, stronger effect = lower value 0.976 | locus YOR144C, strain elg1, stronger effect = lower value 0.996 | locus YOR184W, strain ser1, stronger effect = lower value 0.988 | locus YOR265W, strain rbl2, stronger effect = lower value 0.989 | locus YOR270C, strain vph1, stronger effect = lower value 0.991 | locus YOR290C, strain snf2, stronger effect = lower value 0.962 | locus YOR316C, strain cot1, stronger effect = lower value 0.998 | locus YPL051W, strain arl3, stronger effect = lower value 0.988 | locus YPL055C, strain LGE1, stronger effect = lower value 0.963 | locus YPL078C, strain atp4, stronger effect = lower value 0.985 | locus YPL106C, strain sse1, stronger effect = lower value 0.969 | locus YPL240C, strain hsp82, stronger effect = lower value 0.988 | locus YPL241C, strain CIN2, stronger effect = lower value 1.01 | locus YPR119W, strain clb2, stronger effect = lower value 0.995 | locus YPR163C, strain tif3, stronger effect = lower value 0.983 | locus YPR167C, strain met16, stronger effect = lower value 0.99 | strain wtn01, stronger effect = lower value 0.995
0.998 (inactive) and 0.811 (active): locus YJL095W, strain BCK1, stronger effect = lower value
